This is part of a sample that, as a whole, favours compounds with a hit. Of some 83,000 tested, about 20% had one in any assay.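 For each line, cells grew in 96-well plates with the test compound present at a single concentration for 48 hours.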 The source made the active and inactive calls.
Each compound was assayed on HCC-2998 colon (assay: NCI-60 one-dose screen, 48 h (100 = growth as untreated, 0 = no growth, -100 = all killed)). Settings: 10 µM unless noted.
Experimental: Growth inhibition of the HCC-2998 human tumor cell line is measured as a screen for anti-cancer activity. Cells are grown in 96 well plates and exposed to the test compound for 48 hours. Compounds are tested at a single concentration, which is 10^-5 M for most compounds. The reported endpoint is percent growth (GI% or GIPRCNT), where numbers from 0 - 100% represent growth inhibition, and numbers from -100% - 0 represent cell death. For example, a value of 40 represents 60% growth inhibition. A value of 0 means no net growth occurred over the course of the experiment. A value of -40 indicates 40% of cells at the beginning of the experiment died by the end of the experiment. A value of -100 means all cells are dead at the end of the experiment.
NCI-60 Human Tumor Cell Lines Screen was performed using the standard one-dose NCI protocol, which is described in more detail at https://dtp.cancer.gov/discovery_development/nci-60/default.htm.
Compounds with GIPRCNT values below 10 were considered active. Activity score was based on GIPRCNT using the following formula: […]
Score is 0 for GIPRCNT values of 100 or above, 50 for GIPRCNT values of 0, and 100 for GIPRCNT values of -100.

SMILES	growth
COc1cnc2c(c1)C(=O)c1c-2n(CCCNCCO)c(=O)c2ccncc12	26.4% (inactive)
C#CCOc1cccc(Nc2ncnc3c(NC(=O)C=C)cccc23)c1	79% (inactive)
O=C(CSc1nc2sc3c(c2c(=O)n1-c1ccccc1)CCCCC3)N/N=C/c1ccc(F)cc1	106% (inactive)
COC(C(=O)[C@@H](O)[C@@H](C)O)[C@@H]1Cc2cc3cc(O[C@H]4C[C@@H](O[C@H]5C[C@@H](O)[C@H](O)C(C)O5)[C@H](O)C(C)O4)c(C)c(O)c3c(O)c2C(=O)[C@H]1O[C@H]1C[C@@H](O[C@H]2C[C@@H](O[C@H]3C[C@@H](O)[C@H](OC)C(C)O3)[C@@H](O)C(C)O2)[C@H](O)C(C)O1 (stereo not given in full)	1.1% (active)
O=S(=O)(NCCNc1nccc(-c2c(-c3cccc(F)c3)nc3occn23)n1)c1ccc(Br)cc1	106% (inactive)
CN(C)Cc1ccc(NC(=O)c2cncc(C#Cc3cnc(N)c4ncccc34)c2)cc1F	91% (inactive)
C#Cc1cccc(Nc2ncnc3ccc(-c4cnc(N)nc4)cc23)c1	64.7% (inactive)
CC1=NN(c2nc(SCC(=O)Nc3nc4ccc(C)cc4s3)nc(-c3ccccc3)c2C#N)C(=O)C1	104% (inactive)
O=C(CCC(=O)N/N=C/c1ccccc1O)N/N=C/c1ccccc1O	46% (inactive)
CN(C)CCCn1c2c(c3ncccc3c1=O)C(=O)c1ccccc1-2	63.9% (inactive)
Cc1cccc2c1NC(=O)C2(c1ccc(O)cc1)c1ccc(O)cc1	42.9% (inactive)
COc1ccc(/C=C2\COc3ccc(O)c(O)c3C2=O)cc1	50.7% (inactive)
N#Cc1c(N)nnn1Cc1cc(=O)oc2c1ccc1ccccc12	105% (inactive)
C=C1C(=O)O[C@H]2[C@H]1CC/C(COC(=O)CSCCSCC(=O)OC/C1=C/CC[C@@]3(C)O[C@H]3[C@H]3OC(=O)C(=C)[C@@H]3CC1)=C\CC[C@@]1(C)O[C@@H]21	25.8% (inactive)
Cc1oc(-c2ccc(Cl)cc2)nc1/C=C/C(=O)c1ccccc1	103% (inactive)
O=C(CSc1nnc2n1S(=O)(=O)c1ccccc1N2c1ccccc1)Nc1nc2ccc(F)cc2s1	95.6% (inactive)
Cc1ccc(-n2c(=S)[nH]c3sc4c(c3c2=O)CCC(=O)C4)cc1	80.8% (inactive)
CC(C)(C)n1cc(-c2ccnc(NCCNS(=O)(=O)c3cccc4ccccc34)c2)c(-c2cccc(F)c2)n1	-41.8% (active)
CCCCN[C@H]1CC[C@@]2(C)[C@@H](CC[C@@]3(C)[C@H]2[C@H](O)C[C@H]2/C(=C(\CCC=C(C)C)C(=O)OC)[C@@H](OC(C)=O)C[C@@]23C)[C@@H]1C	99.3% (inactive)
C=C1C(=O)O[C@H]2[C@H]1CC/C(COC(=O)CCSCCC(=O)OC/C1=C/CC[C@@]3(C)O[C@H]3[C@H]3OC(=O)C(=C)[C@@H]3CC1)=C\CC[C@@]1(C)O[C@@H]21	-1.54% (active)

SMILES	growth
Cc1nn(-c2ccccc2)c(Oc2ccccn2)c1-c1nc2ccccc2s1	103% (inactive)
Cn1cc(-c2csc(-c3c[nH]c4ccc(Br)cc34)n2)c2cnccc21	-76.5% (active)
N#Cc1c(-c2ccc(Cl)cc2)nc(SCC(=O)NC2=NN=C(c3ccccc3)CS2)[nH]c1=O	89.6% (inactive)
COc1ccc2c(O)c(/C=C3\N=Nc4ccccc43)oc2c1C[C@@H]1CCNC[C@H]1F	78% (inactive)
O=C(Cn1c(-c2ccc([N+](=O)[O-])cc2)nc2ccccc21)NNC(=O)c1cccnc1	98.5% (inactive)
CCCCOC(=O)OCc1cc(=O)c(O)co1	106% (inactive)
O=[N+]([O-])c1ccc(N/N=C(/C(=N/Nc2ccc([N+](=O)[O-])cc2)c2ccccc2)c2ccccc2)cc1	105% (inactive)
C#Cc1cccc(Nc2ncnc3ccc(-c4cncc(NS(C)(=O)=O)c4)cc23)c1	45.5% (inactive)
O=C1c2cccnc2C(=O)c2c1c(C(=O)NCCCN1CCCCC1)c1ccccn21	-56.7% (active)
CC(=O)Nc1nc2ccc(NS(=O)(=O)c3cccc4c(N(C)C)cccc34)cc2[nH]1	83.3% (inactive)
O=C(Nc1ncc(Cc2ccc(Cl)c(C(F)(F)F)c2)s1)c1ccc2nnsc2c1	10.6% (inactive)
CCc1ccc(C(=O)/C=C/C23c4ccccc4C(c4ccccc42)C2C(=O)NC(=O)C23)cc1 (stereo not given)	24.5% (inactive)
Cc1c(-n2nnc(-c3nc4ccccc4s3)c2N)c(=O)n(-c2ccccc2)n1C	95.4% (inactive)
CCC(C)N(c1ccc(Cl)cc1)c1nc(-c2ccc(Br)cc2)cs1 (stereo not given)	108% (inactive)
CCCCN1C(=O)/C(=c2\sc3n(c2=O)C2C(NN=3)N(CC)C(=O)N2CC)c2ccccc21 (stereo not given)	6.49% (active)
CC(O)c1cnc(/C=C2\SC(=S)N(Cc3ccccc3)C2=O)s1 (stereo not given)	107% (inactive)
CN(Cc1ccc(C(F)(F)F)cc1)CC(O)C(=O)Nc1ccc(Cl)cc1 (stereo not given)	-48.2% (active)
CCOC(=O)C1=C(NC)OCC1=O	102% (inactive)
CC(C)(C)[Si](C)(C)O[C@H]1C(=O)C=CN2CC=C[C@@H]12	111% [100 µM] (inactive)
O=C(CSc1nc(-c2ccccc2)[nH]c1S(=O)(=O)c1ccccc1)NC1CC1	69% (inactive)
